Most compounds without a hit are left out; they make up all but 3% or so of the library.
VDR inh: blocks the human vitamin D receptor; P11473; VDR-SRC2-3 peptide fluorescence polarization, 2 h; Potency, µM, inactives show max response, negative = inhibition, hits mostly inhibitors; 0.93% of 400,000 active; note: % is set by controls: 0 for no effect and ±100 for the full control effect
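Two reagent solutions held at 4 deg C in the dark were dispensed, compounds pinned at 23 nl, and the mixture incubated 2 h at room temperature. Read-out: fluorescence polarization of VDR–SRC2-3 peptide binding.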
PTAP TSG101 blk: blocks PTAP/TSG101 interaction to inhibit HIV-1 budding; Fluorescence polarization, FITC-PTAP peptide / Tsg101 binding; 340,000 tested, under 10 active; Q99816; Potency, µM (top dose mostly 115 µM), inactives show at the top dose activity change, negative = inhibition, hits mostly inhibitors; AID 493005; active = well fitted inhibition curve with a large enough effect in the main read-out, with a control signal flat, not every such curve was filed as active; inconclusive = small, poorly fitted or top-dose-only effect, or effect the other way, or a change in a side signal; inactive = no such curve, though single readings can be large or run the other way; note: % of control where 0% means no effect
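Tsg101 binding domain (10 uM final) was mixed with compound and a FITC-labeled PTAP peptide (50 nM final) in HEPES pH 7.5 buffer with NaCl, Tween 20, EDTA and TCEP; fluorescence polarization was read after 20 min at r.t.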
PLK1 PBD inh: inhibitors of human PLK1 polo-box domain binding; Plk1 PBD binding of FITC phosphopeptide, fluorescence polarization; Potency, µM, for inactives: max response, negative = inhibition, actives largely listed as inhibitors; 2.8% of 360,000 active; AID 720504; note: series mostly up to about 57 µM; % is set by controls: 0 for no effect and ±100 for the full control effect; nearly all actives have a fitted effect of over 65% in size
Target sequence (P53350 whole entry, looked up, the tested form may be a part): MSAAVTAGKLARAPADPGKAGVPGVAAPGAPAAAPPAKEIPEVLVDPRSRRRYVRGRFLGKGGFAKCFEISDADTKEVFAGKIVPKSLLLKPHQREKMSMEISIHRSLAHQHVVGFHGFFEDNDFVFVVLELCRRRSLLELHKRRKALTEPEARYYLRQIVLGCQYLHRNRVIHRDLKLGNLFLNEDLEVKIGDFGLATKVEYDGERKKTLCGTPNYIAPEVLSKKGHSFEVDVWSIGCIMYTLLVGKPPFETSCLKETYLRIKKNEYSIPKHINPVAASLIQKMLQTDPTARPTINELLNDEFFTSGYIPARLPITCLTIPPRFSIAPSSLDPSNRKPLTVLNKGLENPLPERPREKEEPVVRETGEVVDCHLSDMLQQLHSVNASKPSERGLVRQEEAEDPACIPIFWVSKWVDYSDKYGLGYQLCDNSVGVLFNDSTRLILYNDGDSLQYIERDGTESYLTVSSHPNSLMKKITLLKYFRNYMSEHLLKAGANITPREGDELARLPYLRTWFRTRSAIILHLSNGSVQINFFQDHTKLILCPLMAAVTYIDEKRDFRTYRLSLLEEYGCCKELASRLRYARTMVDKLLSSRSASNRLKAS
GCN5L2 inh: GCN5L2 (KAT2A) acetyltransferase inhibition; Potency, µM (highest dose often 58.9 µM), inactives show at the top dose activity change, negative = inhibition, most hits filed as inhibitors; Q92830; GCN5L2 HAT assay, ThioGlo1 CoA-SH fluorescence; 0.21% of 390,000 active; note: % is set by controls: 0 for no effect and ±100 for the full control effect
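Preincubate 20nM GCN5L2 with compound 15 min, RT → add 50uM ThioGlo1 + 75uM H3(1-25) + 70uM acetyl-CoA → read fluorescence 0 and 20 min. Primary qHTS; fluorescent artifacts likely.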
USP1 inh: inhibitors of human USP1/UAF1 deubiquitinase; O94782; recombinant USP1/UAF1, Ub-Rhodamine cleavage fluorescence; Potency, µM (highest dose often 57.1 µM), inactives show at the highest dose activity change, negative = inhibition, usual class: inhibitors; 0.23% of 390,000 active; AID 743255; note: % is set by controls: 0 for no effect and ±100 for the full control effect; nearly all actives have a fitted effect of over 60% in size
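1 nM enzyme complex + cpd, 15 min RT; start with Ub-Rho 150nM final; kinetic fluorescence ex 480/em 540, 6 reads q60 s. Buffer 50mM HEPES pH 7.8, 0.5mM EDTA, 0.1 mg/ml BSA, 1mM TCEP, 0.01% Tween-20.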
Numbers without * were called inactive; ? = inconclusive; . = no result given; ! = not active in a repeat; [ ] = another dose, or the depositor's remark. Unless noted, calls come from the whole dose curve; as a rule, active = well fitted curve in the direction sought with a large enough effect; inconclusive = small, poorly fitted or top-dose-only effect, or another doubt; inactive = no such curve, though single readings can be large; an effect the other way counts as inactive or inconclusive. Potency is the fitted concentration of half-maximal effect.

SMILES | VDR inh | PTAP TSG101 blk | PLK1 PBD inh | GCN5L2 inh | USP1 inh
C[C@@H]1OC(=O)[C@H]2C[C@H]3CCCC[C@@H]3[C@@H](/C=C/[C@H]3CCC[C@H](C)N3C)[C@@H]12 | -10% | . | . | 3% | .
O=C(Oc1ccccc1)N1CCC[C@@]2(CCN(Cc3ccccc3)C2)C1 | -12% | . | . | -22% | .
CC(C)C[C@H](NC(=O)[C@H](Cc1ccccc1)NC(=O)CNC(=O)[C@@H](NC(=O)[C@@H](N)Cc1ccc(O)cc1)[C@H](C)O)C(=O)N[C@H](C(=O)O)[C@H](C)O | 0% | . | . | -11% | .
Cc1ccccc1-n1c(O)c(/C=C2/C(c3ccccc3)=Nc3ccccc32)c(=O)[nH]c1=O | 89µM* | -4% | 6.7µM* | -5% | -8%
COC(=O)C1=C(c2ccc(F)cc2OCc2ccccc2)C[C@@H]2CC[C@H]1N2C(=O)NCc1cccc(F)c1 | ? | -5% | 21µM* | -14% | 5%
CCCCCN1C(=O)c2cc(OC)ccc2[C@@]2(C(=O)OCC)Cc3cc(Cl)ccc3[C@@H]12 | . | . | 4.7µM* | . | .
C/C(=N\NC(N)=O)c1c(O)n(C)c(=O)n(C)c1=O | -10% | 1% | 30µM* | -8% | -8%
CCOC(=O)[C@]12Cc3cc(OC)ccc3[C@H]1N(C(C)C)C(=O)c1cc(OC)ccc12 | . | . | 8.4µM* | . | .
CCCC[N+]12C3CC(C(CC)[C@H]1O)[C@@H]1C(O)C4(C[C@@H]12)c1ccccc1N(C)C34 (some centres not stated) | 1% | . | . | . | .
O=P(CN1CCN(c2ccccc2)CC1)(N1CCCCC1)N1CCCCC1 | 15% | 2% | -11% | -4% | -15%
CCOC(=O)[C@]12Cc3cc4ccccc4cc3[C@H]1N(Cc1ccccc1)C(=O)c1ccccc12 | . | . | 12µM* | . | .
O=C(N/N=C/C1C(=O)NC(=S)N(c2ccccc2)C1=O)c1cc(Br)c(O)c(Br)c1 (configuration not stated) | 40µM* | 2% | 3.4µM* | -13% | -16%
CCC12C=CCN3CCC4(c5ccc(OC)cc5N(C)C4[C@@](O)(C(=O)OC)C1OC(C)=O)C32 (some centres not stated) | 10% | . | . | 2% | .
O=C1NC(=O)C2(CCCC2)C(=O)N1 | -2% | -4% | -21% | . | -4%
C[C@@]12CC[C@H](O)C[C@@H]1CC[C@H]1[C@@H]2C[C@@H](O)[C@]2(C)[C@@H](C3=CC(=O)OC3)CC[C@]12O | -9% | . | . | 0%[21.4 µM] | .
O=C(CCN1CCN(c2ccccc2)CC1)c1ccc(Br)cc1 | 89µM* | -2% | 8.4µM* | -4% | -23%
CCOP(=S)(OCC)N1CCOCCOCCN(P(=S)(OCC)OCC)CCOCCOCC1 | -11% | -5% | -1% | -25% | -18%
Cc1c(C=O)c2ccccc2n1Cc1cccc(F)c1 | 20µM* | 1% | ? | -4% | -16%
Cc1cc(C(=O)CS(=O)c2ccc(F)cc2)cc(C)c1OC(=O)N(C)C (configuration not stated) | -27% | -3% | 12µM* | -4% | -14%
COC(=O)C12CC3=C[C@H](CC3=O)Cc3ccccc3[C@@H]1CNC2=O (some centres not stated) | 3% | . | . | . | .
CCOC(=O)[C@]12Cc3ccccc3[C@H]1N(Cc1ccccc1)C(=O)c1cc(OC)ccc12 | . | . | -28% | . | .
NCC(O)c1cc(O)c(O)cc1F (configuration not stated) | 28µM*! | -12% | 1% | 1% | -13%
NC1CCCC[C@H]1N (some centres not stated) | 3% | . | . | 4% | .
Cc1ccc(Sc2ccc(C=C3C(=O)N(C)C(=O)N(C)C3=O)o2)cc1 | ? | 0% | 0.53µM* | -11% | -3%
O=NN1CCCC1c1cccnc1 (configuration not stated) | 11% | . | . | -16% | .
SMILES | VDR inh | PTAP TSG101 blk | PLK1 PBD inh | GCN5L2 inh | USP1 inh
COP(=S)(OC)Oc1ccc([N+](=O)[O-])cc1 | 16µM* | . | . | -8% | .
COC(=O)[C@@]1(O)C[C@@H]2O[C@@]1(C)n1c3ccccc3c3c4c(c5c6ccccc6n2c5c31)C(=O)NC4 | 11% | . | . | -3% | .
c1ccc(SSc2ccccc2)cc1 | 32µM* | 0% | 1.1µM* | -2% | -33%
CCOC(=O)[C@]12Cc3cc(Cl)ccc3[C@H]1N(C1CCCCC1)C(=O)c1ccccc12 | . | . | 1.9µM* | . | .
O=c1[nH]c(=O)n(-c2ccc(F)cc2)c(O)c1/C=C1\C=Nc2ccccc21 | 17% | 1% | 57% | 6% | -20%
CON(C)C(=O)Nc1ccc(Br)c(Cl)c1 | 6% | . | . | 25% | .
O=C1NC(=O)N(Cc2ccccc2)C(=O)/C1=C\N1CCCc2ccccc21 | 35µM* | -1% | -20% | ? | -18%
CN1C(=O)C(=Cc2ccc(N3CCCCCC3)o2)C(=O)N(C)C1=S | 19% | ? | 62% | -5% | 25µM*
CCOC(=O)[C@]12Cc3cc(Cl)ccc3[C@H]1N(C)C(=O)c1ccccc12 | . | . | -28% | . | .
CC(C)c1cc2c(c(O)c1O)[C@@]1(C(=O)O)CCCC(C)(C)[C@@H]1CC2 | 20µM* | . | . | -23% | .
C=CCN1CC[C@@]23c4c5ccc(O)c4O[C@H]2/C(=N\N=C2/CC[C@@]4(O)[C@H]6Cc7ccc(O)c8c7[C@@]4(CCN6CC=C)[C@@H]2O8)CC[C@]3(O)[C@@H]1C5 | -6% | . | . | -6% | .
Nc1ccc(Sc2ccc(N)cc2)cc1 | 5% | -1% | 3% | . | -15%
COC(=O)C1=Nc2ccccc2/C1=C\c1c(O)n(-c2cc(OC)ccc2OC)c(=O)[nH]c1=O | ? | -4% | 3.4µM* | -10% | -20%
CCCN(CCC)c1c([N+](=O)[O-])cc(S(N)(=O)=O)cc1[N+](=O)[O-] | ? | . | . | -9% | .
O=C(O)CCC1NCC2CC1CN1CCCCC21 (configuration not stated) | 0% | . | . | -14% | .
C=C(C)[C@H]1[C@H]2OC(=O)[C@@H]1[C@]1(O)C[C@H]3O[C@]34C(=O)O[C@H]2[C@@]14C | 20% | . | . | 11%[21.4 µM] | .
CC(C)CN1CC[C@@]2(CCCN(C(=O)Oc3ccccc3)C2)C1 | ? | . | . | -5% | .
CCCCn1c(NS(=O)(=O)c2ccccc2)c(C(=O)OCC)c2nc3ccccc3nc21 | 45µM* | -3% | ? | 25µM* | 22µM*
CCN1C[C@]2(COC(=O)c3ccccc3N3C(=O)C[C@H](C)C3=O)CC[C@H](OC)[C@@]34[C@@H]5C[C@H]6[C@H](OC)[C@H]5[C@](O)(C[C@@H]6OC)[C@@](O)([C@@H](OC)[C@@H]23)[C@@H]14 | -3% | . | . | -2% | .
C=CCn1cc(C=C2C(=O)N(C)C(=O)N(C)C2=O)c2ccccc21 | 13% | -4% | -6% | 2% | -32%
CS/C(N)=C(C#N)/C(C#N)=C(\N)SC | 45µM* | . | . | ? | .
O=c1[nH]c(=S)n(-c2ccccc2F)c(O)c1C=Nc1ccc(N2CCOCC2)cc1 | -2% | ? | -15% | -6% | 25µM*
CCCCn1c(O)c(C(CC)=NCCc2ccccc2)c(=O)[nH]c1=O | -4% | -1% | -1% | . | -19%
COc1ccc(CN2Cc3cnnn3-c3ccccc3C2C#N)cc1 (configuration not stated) | 20µM* | -5% | -17% | . | -26%

Screening results as filed in PubChem.
